Measurements: PubChem BioAssay (NCATS)
Records with an inconclusive call do not appear. Activity calls are given as the source filed them. Unless noted, the call rests on the fitted dose curve; in most records, active means well fitted curve in the direction sought with a large enough effect; inconclusive means small, poorly fitted or top-dose-only effect, or another doubt; inactive means no such curve, though single readings can be large; an effect the other way counts as inactive or inconclusive.

Assays:
[1] = tested on: Zika virus NS2B-NS3 protease (linked construct); test: Primary screen NINDS Rhodamine qHTS for Zika virus inhibitors (AID 1347160); further: on the % scale 0 is the no-effect control and ±100 the full control effect; nearly all actives have a fitted effect of over 55% in size
Procedure, shortened: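 Aprotinin served as in-plate control. Conditions: 25 nM linked NS2B-NS3, pH 8.0 Tris buffer, titrated compounds, 15 min preincubation and 15 min reaction with 1.5 microM Rhod110 substrate at room temperature.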

[2] = biological target: Calcium and integrin-binding protein 1 (Homo sapiens) (UniProt Q99828); test: Primary qHTS for Identification of Calcium Integrin Binding Protein 1 (CIB1) Competitor (AID 1508620);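 further: GST tagged CIB1 binding a fluorescein labelled alphaIIb integrin peptide tracer; top concentration of the series differs between compounds; on the % scale 0 is the no-effect control and ±100 the full control effect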
Procedure, shortened: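 Fluorescence polarization competition: CIB1-GST (1 uM final) preincubated with compound 15 min at room temperature, then FITC-labeled alphaIIb peptide (100 nM final) added for another 15 min. Polarization read at Ex 480/Em 540.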

[3] = Primary qHTS for inhibitors of nuclear receptor binding SET domain protein 2 (NSD2) in an isogenic RCH-ACV NSD2 p.E1099K mutant (9B) (AID 1645876); further: potency means the concentration at half of the fitted maximal effect; nearly all actives have a fitted effect of over 70% in size
[4] = Primary qHTS for inhibitors of nuclear receptor binding SET domain protein 2 (NSD2) in an RCH-ACV wild type WT cells (2C) (AID 1645877); further: potency means the concentration at half of the fitted maximal effect; nearly all actives have a fitted effect of over 70% in size
[5] = NCATS anti-infectives library activity on HEK293 viability as a counter-qHTS vs the C. elegans viability qHTS (AID 1745854);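 further: HEK293 cells exposed to compounds for 24 hr before the viability read; on the % scale 0 is the no-effect control and ±100 the full control effect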
Procedure, shortened: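 Counter-screen for cytotoxicity: HEK293, 24 hr, 37C, compounds up to 41.7 uM final (a dilution series, 1:5). Readout CellTiter-Glo luminescence, 10 min RT. Digitonin control, […] uM final.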

[6] = biological target: Glutathione peroxidase 1 (Homo sapiens) (UniProt P07203); test: Primary qHTS Assay for Inhibitors of Recombinant Selenoprotein Glutathione Peroxidase 1 (GPX1) (AID 1845191); further: nearly all actives have a fitted effect of over 65% in size; on activity, negative = inhibition: on the % scale 0 is the no-effect control and ±100 the full control effect
Procedure, shortened: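 GPX1 10 nM, GR 100 nM, GSH 1 mM, NADPH 0.5 mM, CHP 0.5 mM (final). 30-min cpd preincubation, RT. Ex340/Em450 read t=0, t=15 min.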

[7] = biological target: Phospholipid hydroperoxide glutathione peroxidase GPX4 (Homo sapiens) (UniProt P36969); test: Primary qHTS Assay for Inhibitors of Recombinant Selenoprotein Glutathione Peroxidase 4 (GPX4) (AID 1845192); further: nearly all actives have a fitted effect of over 65% in size
Procedure, shortened: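 qHTS, GR-coupled: GPX4 200 nM + cpd 30 min RT → GSH 1 mM, NADPH 0.5 mM, GR 100 nM → CHP 0.5 mM start; fluor 340/450 at t0 and t15 min; no-enzyme wells as control.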

[8] = biological target: Luciferin 4-monooxygenase (Photinus pyralis) (UniProt P08659); test: Primary firefly luciferase (FLuc) qHTS assay for identification of artifact compounds. (AID 1845220); conditions: outcome: dose series up to 54.1 µM unless noted; further: nearly all actives have a fitted effect of over 60% in size
Procedure, shortened: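 qHTS, 15 min compound preincubation with substrate (10 uM luciferin, 10 uM ATP) at RT, then 10 nM FLuc; 5 min; luminescence; % inhibition vs no-enzyme/DMSO controls, 4-parameter Hill fit.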

[9] = Primary fluorescence-based thiol-reactive (MSTI) qHTS assay for identification of artifact compounds. (AID 1845221);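 further: thiol-reactive compounds lower the probe fluorescence signal; nearly all actives have a fitted effect of over 65% in size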
Procedure, shortened: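 qHTS titration of compound; 4 uM MSTI, PBS pH 7.4, 2% DMSO; 1 h RT, dark; fluorescence 525/598 nm; normalized to Acetyl-MSTI and MSTI; 4-parameter Hill fit.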

[10] = tested on: Nanoluciferase (engineered Oplophorus gracilirostris luciferase); test: Primary Nanoluciferase (NLuc) qHTS assay for identification of artifact compounds. (AID 1845222)
Procedure, shortened: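 Luminescence read-out of secreted NLuc in S16 cell conditioned medium (1:55); compounds tested with 15 min RT preincubation, then Nano-Glo substrate 1:100, 5 min. % inhibition vs no-enzyme and DMSO controls, 4-parameter Hill fit.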

[11] = qHTS drug screen for cell cycle checkpoint inhibitors in PARPi-resistant BRCA-mutant ovarian cancer cell lines. (AID 1963452; calls by dose curve); conditions: PEO1/OlaR viability, CellTiter-Glo luminescence, 96 h, stronger effect = lower value
Procedure, shortened: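 PEO1, PEO4 and PEO1/OlaR ovarian cancer cells, 600 per well, exposed 96 h at 37C to a dilution series. Viability read by CellTiter-Glo luminescence, normalized to DMSO and empty wells; activity summarized as Z-AUC.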

[12] = tested on: HEK293; test: Cytotoxic Profiling of Annotated Libraries Using Quantitative High-Throughput Screening (AID 1296008); conditions: Five cell lines viability, CellTiter-Glo ATP luminescence, 48-72 h; max response: stronger effect = lower value; further: nearly all actives have a fitted effect of over 60% in size; further: potency means the concentration at half of the fitted maximal effect
Procedure, shortened: (§1)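 Compounds were pin-transferred onto cells and incubated 48 or 72 hr at 37 degree Celsius, 95% humidity. CellTiter-Glo was added, plates sat 10 min at room temperature, then ATP-coupled luminescence was imaged as the viability read-out.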

[13] = tested on: HaCat; test: as above; conditions: Five cell lines viability, CellTiter-Glo ATP luminescence, 48-72 h; max response: stronger effect = lower value
Procedure, shortened: as §1

[14] = tested on: HACAT; test: qHTS assay to identify novel small-molecules to repurpose for Merkel cell carcinoma treatment (AID 1296009); conditions: MCC and control cell lines, CellTiter-Glo viability, 72 h; at 44.8 µM (top of the series) unless noted; further: nearly all actives have a fitted effect of over 60% in size
Procedure, shortened: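 Viability readout: ATP luminescence (CellTiter-Glo) after 72 hr drug exposure at 37 degree celsius. Dose-response format was 8 points for NPC and 11 points for MIPE; data normalized to in-plate controls.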

[15] = tested on: C33A; test: Primary qHTS to identify gynecologic anti-cancer compounds using libraries of approved drugs and bioactive compounds (AID 1345084); conditions: Gynecologic cancer cell panel viability, ATPlite luminescence, 48 h; series mostly up to 57.5 µM; further: nearly all actives have a fitted effect of over 55% in size; further: potency means the concentration at half of the fitted maximal effect
Procedure, shortened: (§2)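 Cells, 1,000 per well, were allowed to settle for 16 h at 37 C before compound addition. Five concentrations were tested for 48 h, and viability was read by ATPlite luminescence after 15 min at room temperature.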

[16] = tested on: Hek293T; test: as above; conditions: Gynecologic cancer cell panel viability, ATPlite luminescence, 48 h, control line for the selectivity index; series mostly up to 57.5 µM
Procedure, shortened: as §2

[17] = tested on: JEG-3; test: as above; conditions: Gynecologic cancer cell panel viability, ATPlite luminescence, 48 h; series mostly up to 57.5 µM
Procedure, shortened: as §2

[18] = tested on: SKOV3; test: as above; conditions: Gynecologic cancer cell panel viability, ATPlite luminescence, 48 h; series mostly up to 57.5 µM
Procedure, shortened: as §2

[19] = tested on: Tov112D; test: as above; conditions: Gynecologic cancer cell panel viability, ATPlite luminescence, 48 h; series mostly up to 57.5 µM
Procedure, shortened: as §2

[20] = qHTS assay to identify inhibitors of the type 1 interferon - major histocompatibility complex class I in skeletal muscle: Counter screen cell viability and HiBit confirmation (AID 1347412); conditions: iHSKM muscle cells + IFN-b, HiBiT or CellTiter-Glo, 24 h; Potency: HiBiT; Viability, at 45.9 µM (top of the series)
Procedure, shortened: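 HLA-B*08:01–HiBiT knock-in immortalized human myoblasts (C25cl48) stimulated with 4.0 ng/ml human IFN-beta and dosed with compound in a 12-point 1:3 titration (top final 46 uM). After 24 hrs at 37 C, HiBiT lytic luminescence or CellTiter Glo ATP read out.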

[21] = P-glycoprotein substrates identified in KB-8-5-11 adenocarcinoma cell line, qHTS therapeutic library screen (AID 1346987); further: potency means the concentration at half of the fitted maximal effect; nearly all actives have a fitted effect of over 65% in size
Procedure, shortened: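 Luminescence from CellTiter-Glo, read 5 min after addition, quantified survival of KB-8-5-11 (P-gp-overexpressing) cells exposed to compounds for 72 h. AC50 was derived from concentration-response curves.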

[22] = tested on: Zika virus NS2B-NS3 protease (unlinked complex); test: Primary screen GU Rhodamine qHTS for Zika virus inhibitors: Unlinked NS2B-NS3 protease assay (AID 1347159)
Procedure, shortened: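 Buffer 10 mM Tris-HCl pH 8.0, 0.01% Tween 20. Unlinked protease 25 nM; compound preincubation 15 min, RT, protected from light. Substrate Rhod110, 1.5 microM; ~15% conversion in 15 min.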

[23] = Primary qHTS for Huh7 cytotoxicity: counterscreen for inhibitors of MERS-S pseudotyped particle cell entry (AID 1479147; calls by dose curve); conditions: outcome: dose series up to 57.1 µM unless noted
[24] = Primary qHTS for Vero E6 cytotoxicity: counterscreen for inhibitors of SARS-S pseudo-typed particle cell entry (AID 1479150; calls by dose curve; further: on the % scale 0 is the no-effect control and ±100 the full control effect); conditions: outcome: dose series up to 57.1 µM unless noted
[25] = biological target: Cytochrome P450 2D6 (Homo sapiens) (UniProt P10635); test: Cytochrome P450 family 2 subfamily D member 6 (CYP2D6) small molecule antagonists: luciferase biochemical (cell-free) qHTS assay (AID 1645840; active means well fitted curve in the direction sought with a large enough effect in the repeat runs; an effect the other way counts as inactive or inconclusive; further: potency means the concentration at half of the fitted maximal effect; nearly all actives have a fitted effect of over 55% in size)
Procedure, shortened: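 P450-Glo CYP2D6 system: proluciferin substrate converted by enzyme to luciferin, read by luminescence proportional to activity. Enzyme-substrate mix with compound 10 min at room temperature, then NADPH regeneration 1 h before detection reagent.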

[26] = biological target: Cytochrome P450 2C9 (Homo sapiens) (UniProt P11712); test: Cytochrome P450 family 2 subfamily C member 9 (CYP2C9) small molecule antagonists: luciferase biochemical (cell-free) qHTS assay (AID 1645842; active means well fitted curve in the direction sought with a large enough effect in the repeat runs; an effect the other way counts as inactive or inconclusive)
Procedure, shortened: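 P450-Glo CYP2C9 system: proluciferin substrate with enzyme in mix containing 0.4% BSA, 10 min at room temperature, then NADPH regeneration solution added and incubated 1 h at 37C. Detection reagent stopped reaction; luminescence read after 20 min as RLU.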

[27] = Cytotoxicity counterscreen for inhibitors of SARS-CoV-2 cell entry (AID 1645845; calls by dose curve; further: nearly all actives have a fitted effect of over 50% in size)
Procedure, shortened: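 After a 15 min room-temperature ATPLite 1step step, luminescence reflected ATP remaining in HEK293-ACE2 cells exposed to compound for 1 h plus 48 h at 37 C, with percent activity set by cell and no-cell controls.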

[28] = Primary redox qHTS assay for identification of artifact compounds. (AID 1845223);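 further: 0% = DMSO and 100% = reference compound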
Procedure, shortened: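 Redox-cycling detection via DTT (250 uM final) oxidation coupled to Amplex Red (25 uM)/HRP (250 mU/mL) in HBSS. 15 min preincubation plus 30 min after DTT, room temperature. Ex/Em 525/598 nm; 4-parameter Hill fit against DMSO and 10 uM DA3003.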

[29] = tested on: NIH3T3; test: Cytotoxic Profiling of Annotated Libraries Using Quantitative High-Throughput Screening (AID 1296008); conditions: Five cell lines viability, CellTiter-Glo ATP luminescence, 48-72 h; max response: stronger effect = lower value; further: nearly all actives have a fitted effect of over 60% in size; further: potency means the concentration at half of the fitted maximal effect
Procedure, shortened: as §1

[30] = tested on: CAOV3; test: Primary qHTS to identify gynecologic anti-cancer compounds using libraries of approved drugs and bioactive compounds (AID 1345084); conditions: Gynecologic cancer cell panel viability, ATPlite luminescence, 48 h; series mostly up to 57.5 µM; further: nearly all actives have a fitted effect of over 55% in size; further: potency means the concentration at half of the fitted maximal effect
Procedure, shortened: as §2

[31] = tested on: CASKI; test: as above; conditions: Gynecologic cancer cell panel viability, ATPlite luminescence, 48 h; series mostly up to 57.5 µM
Procedure, shortened: as §2

[32] = tested on: HeLa; test: as above; conditions: Gynecologic cancer cell panel viability, ATPlite luminescence, 48 h; series mostly up to 57.5 µM
Procedure, shortened: as §2

[33] = tested on: OV90; test: as above; conditions: Gynecologic cancer cell panel viability, ATPlite luminescence, 48 h; series mostly up to 57.5 µM
Procedure, shortened: as §2

[34] = tested on: PA-1; test: as above; conditions: Gynecologic cancer cell panel viability, ATPlite luminescence, 48 h; series mostly up to 57.5 µM
Procedure, shortened: as §2

[35] = tested on: Tov-21-G; test: as above; conditions: Gynecologic cancer cell panel viability, ATPlite luminescence, 48 h; series mostly up to 57.5 µM
Procedure, shortened: as §2

Chain of Glutathione peroxidase 1 (Homo sapiens) (P07203 whole entry, looked up): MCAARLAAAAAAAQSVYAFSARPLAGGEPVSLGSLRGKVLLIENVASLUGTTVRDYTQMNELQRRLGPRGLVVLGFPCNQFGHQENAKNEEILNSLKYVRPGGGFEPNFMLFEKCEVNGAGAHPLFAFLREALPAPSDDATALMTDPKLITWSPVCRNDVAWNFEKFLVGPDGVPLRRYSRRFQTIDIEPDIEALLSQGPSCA
Chain of Phospholipid hydroperoxide glutathione peroxidase GPX4 (Homo sapiens) (P36969 whole entry, looked up): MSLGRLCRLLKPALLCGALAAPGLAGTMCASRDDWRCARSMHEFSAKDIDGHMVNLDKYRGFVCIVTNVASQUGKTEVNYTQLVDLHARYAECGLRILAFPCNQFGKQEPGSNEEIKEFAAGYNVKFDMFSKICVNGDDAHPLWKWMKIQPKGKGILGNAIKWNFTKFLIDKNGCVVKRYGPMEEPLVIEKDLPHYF
Chain of Calcium and integrin-binding protein 1 (Homo sapiens) (Q99828 whole entry, looked up): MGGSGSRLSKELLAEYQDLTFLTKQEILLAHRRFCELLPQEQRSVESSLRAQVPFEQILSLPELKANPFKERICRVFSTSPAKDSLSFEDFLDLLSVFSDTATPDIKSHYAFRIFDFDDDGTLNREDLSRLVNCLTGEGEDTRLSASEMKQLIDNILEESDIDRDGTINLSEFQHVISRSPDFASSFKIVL
Chain of Cytochrome P450 2C9 (Homo sapiens) (P11712 whole entry, looked up): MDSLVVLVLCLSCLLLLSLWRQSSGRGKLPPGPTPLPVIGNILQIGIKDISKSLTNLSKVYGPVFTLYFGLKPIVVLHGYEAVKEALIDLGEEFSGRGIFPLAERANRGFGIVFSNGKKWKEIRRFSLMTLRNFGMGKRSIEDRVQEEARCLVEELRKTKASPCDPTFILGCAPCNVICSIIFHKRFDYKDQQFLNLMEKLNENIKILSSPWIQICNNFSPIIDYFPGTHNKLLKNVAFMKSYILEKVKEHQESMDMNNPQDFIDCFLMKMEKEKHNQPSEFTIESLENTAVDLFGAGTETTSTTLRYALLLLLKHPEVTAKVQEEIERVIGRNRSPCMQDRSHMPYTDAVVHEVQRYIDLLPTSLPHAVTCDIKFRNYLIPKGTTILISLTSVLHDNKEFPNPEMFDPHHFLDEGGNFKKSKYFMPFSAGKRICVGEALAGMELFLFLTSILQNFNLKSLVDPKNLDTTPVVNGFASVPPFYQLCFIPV
Chain of Cytochrome P450 2D6 (Homo sapiens) (P10635 whole entry, looked up): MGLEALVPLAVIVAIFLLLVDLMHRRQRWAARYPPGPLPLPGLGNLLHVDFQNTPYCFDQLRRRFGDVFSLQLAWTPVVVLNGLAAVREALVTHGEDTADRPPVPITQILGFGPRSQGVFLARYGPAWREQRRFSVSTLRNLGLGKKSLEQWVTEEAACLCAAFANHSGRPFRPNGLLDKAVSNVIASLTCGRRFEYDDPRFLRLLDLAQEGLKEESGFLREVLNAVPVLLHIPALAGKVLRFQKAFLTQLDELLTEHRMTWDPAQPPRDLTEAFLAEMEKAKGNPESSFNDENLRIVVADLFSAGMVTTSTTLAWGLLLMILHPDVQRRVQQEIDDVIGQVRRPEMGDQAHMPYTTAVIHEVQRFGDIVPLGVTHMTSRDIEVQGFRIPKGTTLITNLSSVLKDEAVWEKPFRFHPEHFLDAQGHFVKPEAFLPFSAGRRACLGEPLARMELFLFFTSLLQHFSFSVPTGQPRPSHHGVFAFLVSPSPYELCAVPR

Cc1sc2c(c1C)C(c1ccc(Cl)cc1)=N[C@@H](CC(=O)Nc1ccc(O)cc1)c1nnc(C)n1-2
active: Potency [3] 0.0615 µM | Potency [4] 0.069 µM | Potency [12] 0.39 µM | Potency [18] 0.562 µM
inactive: Potency [1] | Potency [2] | Potency [5] | Potency [6] | Potency [7] | outcome [8] inactive [at 11.6 µM] | activity change, negative = thiol reactive [9] 36.2% [at 11.5 µM] | activity, negative = inhibition [10] -3.15% [at 11.6 µM] | Z-AUC [11] -0.583 | outcome [13] | outcome [14] inactive [at 9.27 µM] | activity change, negative = cytotoxicity [15] -1.06% [at 11.6 µM] | activity change, negative = cytotoxicity [16] -11.9% [at 11.6 µM] | activity change, negative = cytotoxicity [17] -12.8% [at 11.6 µM] | activity change, negative = cytotoxicity [19] -20.5% [at 11.6 µM] | Potency [20]
-0.325: Z-AUC ([11]; measured here: PEO1 parental Z-AUC)
-0.491: Z-AUC ([11]; measured here: PEO4 Z-AUC)

COc1ccc(C(C)(C)C)cc1CN[C@H]1C2CCN(CC2)[C@H]1C(c1ccccc1)c1ccccc1
inactive: Potency [22] | Potency [1] | outcome [23] | outcome [24] | Potency [2] | Potency [27] | Potency [6] | Potency [7] | Potency [9] | Potency [10] | Potency [28] | max response [29] -16.4% | Potency [30] | Potency [31] | Potency [32] | Potency [16] | Potency [17] | Potency [33] | Potency [34] | Potency [18] | Potency [35] | Potency [19]
active: Potency [21] 18.4 µM | Potency [25] 2.68 µM | Potency [26] 26.8 µM | Potency [3] 6.49 µM | Potency [4] 6.49 µM | Potency [12] 10.3 µM | Potency [13] 18.4 µM
